Reference: PubChem BioAssay (NCI)
Where “and” joins values, the source holds several entries; their conditions need not be identical. Identical values can stand only once. Compounds without any hit were thinned out: in the full panel of roughly 83,000, 20% have a hit.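 Percent growth is the endpoint: 0 to 100 indicates growth inhibition (40 means 60% inhibition), 0 means no net growth, and negative values indicate cell death.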 Calls of active or inactive are those of the source. How the source made its calls: active means growth percent below 10; inactive means the rest.

Assays:
Assay in all cases: NCI-60 one-dose screen, 48 h (100 = growth as untreated, 0 = no growth, -100 = all killed)
Conditions in all cases: 10 µM unless noted
NCI-H23 lung = tested on: NCI-H23 lung
NCI-H226 lung = tested on: NCI-H226 lung
NCI-H322M lung = tested on: NCI-H322M lung
HOP-62 NSCLC = tested on: HOP-62 NSCLC
NCI-H460 lung = tested on: NCI-H460 lung
HOP-92 NSCLC = tested on: HOP-92 NSCLC
NCI-H522 lung = tested on: NCI-H522 lung
A549/ATCC NSCLC = tested on: A549/ATCC NSCLC
786-0 renal = tested on: 786-0 renal
COLO 205 colon = tested on: COLO 205 colon
DU-145 prostate = tested on: DU-145 prostate
K-562 leukemia = tested on: K-562 leukemia
MALME-3M melanoma = tested on: MALME-3M melanoma
MDA-MB-231 breast = tested on: MDA-MB-231 breast
RXF 393 renal = tested on: RXF 393 renal
SF-268 CNS = tested on: SF-268 CNS
SF-295 CNS = tested on: SF-295 CNS
SF-539 CNS = tested on: SF-539 CNS
UACC-257 melanoma = tested on: UACC-257 melanoma
M14 melanoma = tested on: M14 melanoma

Measured: growth

CC(CN(C)C)CN1c2ccccc2Sc2ccccc21 (stereo not given)
inactive: NCI-H23 lung 88.9% and 86% and 86.6% | NCI-H226 lung 132% and 112% | NCI-H322M lung 73.1% and 83.9% and 65.2% | HOP-62 NSCLC 92.2% and 78.2% and 80.8% | NCI-H460 lung 95% and 94.3% and 93.5% | HOP-92 NSCLC 21.4% | NCI-H522 lung 81.1% and 116% and 87.2% | A549/ATCC NSCLC 91.8% and 103% and 91.5% | 786-0 renal 59.5% and 45% and 69.1% | COLO 205 colon 48.4% and 84.5% and 85% | DU-145 prostate 97.3% and 111% and 90% | K-562 leukemia 67.2% and 72.1% and 49.8% | MALME-3M melanoma 81.7% and 101% and 95.8% | MDA-MB-231 breast 62% and 90% | RXF 393 renal 53.3% and 86.1% and 70.7% | SF-268 CNS 90.8% and 91.7% and 78.1% | SF-295 CNS 88% and 35.8% and 92% | SF-539 CNS 91.7% and 81.9% | UACC-257 melanoma 65.1% and 110% and 92.1% | M14 melanoma 47.9% and 81.3% and 75.8%

C/C(CC(C)C)=N/NC(N)=S
inactive: NCI-H23 lung 88.8% | NCI-H226 lung 85.8% | NCI-H322M lung 96.9% | HOP-62 NSCLC 99.4% | NCI-H460 lung 102% | HOP-92 NSCLC 78.2% | NCI-H522 lung 95.2% | A549/ATCC NSCLC 83.6% | 786-0 renal 107% | COLO 205 colon 102% | DU-145 prostate 92.2% | K-562 leukemia 56.2% | MALME-3M melanoma 81.4% | MDA-MB-231 breast 100% | RXF 393 renal 108% | SF-268 CNS 88.8% | SF-295 CNS 84.3% | SF-539 CNS 105% | UACC-257 melanoma 74.4% | M14 melanoma 84.4%

COc1ccc(C(=O)C(O)c2ccc(OC)cc2)cc1 (stereo not given)
inactive: NCI-H23 lung 98.4% and 92.7% | NCI-H226 lung 92.5% and 96.2% | NCI-H322M lung 96.6% and 102% | HOP-62 NSCLC 109% and 108% | NCI-H460 lung 104% and 105% | HOP-92 NSCLC 96.2% | NCI-H522 lung 102% | A549/ATCC NSCLC 109% and 103% | 786-0 renal 103% | COLO 205 colon 110% and 108% | DU-145 prostate 110% and 103% | K-562 leukemia 101% and 103% | MALME-3M melanoma 92.2% and 103% | MDA-MB-231 breast 104% and 112% | RXF 393 renal 125% and 103% | SF-268 CNS 103% and 101% | SF-295 CNS 104% and 107% | SF-539 CNS 105% and 103% | UACC-257 melanoma 104% and 101%

N#Cc1c(N)nc2c(c(-c3ccc(Cl)cc3)nn2-c2ccccc2)c1C#N
inactive: NCI-H23 lung 93.7% [100 µM] | NCI-H226 lung 97.1% [100 µM] | NCI-H322M lung 104% [100 µM] | HOP-62 NSCLC 96.1% [100 µM] | NCI-H460 lung 96.8% [100 µM] | HOP-92 NSCLC 90.8% [100 µM] | NCI-H522 lung 102% [100 µM] | A549/ATCC NSCLC 94.9% [100 µM] | 786-0 renal 72.2% [100 µM] | COLO 205 colon 117% [100 µM] | DU-145 prostate 101% [100 µM] | K-562 leukemia 97.6% [100 µM] | MALME-3M melanoma 105% [100 µM] | MDA-MB-231 breast 98% [100 µM] | RXF 393 renal 97.1% [100 µM] | SF-268 CNS 93.7% [100 µM] | SF-295 CNS 97.9% [100 µM] | SF-539 CNS 74.1% [100 µM] | UACC-257 melanoma 91.8% [100 µM] | M14 melanoma 106% [100 µM]

CCN(CC)CCO/N=C1\CC(c2ccc(OC)c(OC)c2)Oc2ccccc21 (stereo not given)
inactive: NCI-H23 lung 96.2% | NCI-H226 lung 84.7% | NCI-H322M lung 94.8% | HOP-62 NSCLC 104% | NCI-H460 lung 104% | HOP-92 NSCLC 79.6% | NCI-H522 lung 88.2% | A549/ATCC NSCLC 97% | 786-0 renal 81.1% | COLO 205 colon 97.5% | DU-145 prostate 105% | K-562 leukemia 82.6% | MALME-3M melanoma 107% | MDA-MB-231 breast 101% | RXF 393 renal 65.5% | SF-268 CNS 99.3% | SF-295 CNS 98.2% | SF-539 CNS 94.7% | UACC-257 melanoma 101%

CC(C)=NOC(C)C(=O)O (stereo not given)
inactive: NCI-H23 lung 108% | NCI-H226 lung 104% | NCI-H322M lung 118% | HOP-62 NSCLC 110% | NCI-H460 lung 107% | HOP-92 NSCLC 73% | NCI-H522 lung 111% | A549/ATCC NSCLC 98.8% | 786-0 renal 97.8% | COLO 205 colon 111% | DU-145 prostate 147% | K-562 leukemia 76.5% | MALME-3M melanoma 112% | MDA-MB-231 breast 99.8% | RXF 393 renal 116% | SF-268 CNS 101% | SF-295 CNS 93.1% | SF-539 CNS 102% | UACC-257 melanoma 92.9%

COc1ccc(/C=C/C(=O)O)cc1OC
inactive: NCI-H23 lung 108% and 98.7% | NCI-H226 lung 102% and 107% | NCI-H322M lung 101% and 115% | HOP-62 NSCLC 104% and 105% | NCI-H460 lung 103% | HOP-92 NSCLC 89% and 97.1% | NCI-H522 lung 102% and 84% | A549/ATCC NSCLC 99.7% and 104% | 786-0 renal 102% and 105% | COLO 205 colon 104% and 115% | DU-145 prostate 108% and 111% | K-562 leukemia 96.7% and 105% | MALME-3M melanoma 103% and 122% | MDA-MB-231 breast 100% and 108% | RXF 393 renal 107% and 111% | SF-268 CNS 108% and 99.3% | SF-295 CNS 107% and 105% | SF-539 CNS 102% and 105% | UACC-257 melanoma 104% and 102%

CC1CC(O)CC(C)(C)C1.CC1CC(O)CC(C)(C)C1.CC1CC(O)CC(C)(C)C1.CC1CC(O)CC(C)(C)C1.[Ti] (stereo not given)
inactive: NCI-H23 lung 104% | NCI-H226 lung 97.2% | NCI-H322M lung 105% | HOP-62 NSCLC 103% | NCI-H460 lung 109% | HOP-92 NSCLC 99.2% | NCI-H522 lung 112% | A549/ATCC NSCLC 92.6% | 786-0 renal 107% | COLO 205 colon 108% | DU-145 prostate 121% | K-562 leukemia 98.2% | MALME-3M melanoma 103% | MDA-MB-231 breast 96.2% | RXF 393 renal 112% | SF-268 CNS 115% | SF-295 CNS 102% | SF-539 CNS 107% | UACC-257 melanoma 113% | M14 melanoma 96%

CC1CCC(=O)N1c1ccc(N)cc1 (stereo not given)
inactive: NCI-H23 lung 103% | NCI-H226 lung 100% | NCI-H322M lung 96.4% | HOP-62 NSCLC 86.3% | NCI-H460 lung 106% | HOP-92 NSCLC 107% | NCI-H522 lung 85.2% | A549/ATCC NSCLC 89.1% | 786-0 renal 106% | COLO 205 colon 104% | DU-145 prostate 105% | K-562 leukemia 99.9% | MALME-3M melanoma 105% | MDA-MB-231 breast 101% | RXF 393 renal 112% | SF-268 CNS 103% | SF-295 CNS 102% | SF-539 CNS 99.8% | UACC-257 melanoma 88.7% | M14 melanoma 104%

C#CCOC(=O)C(N)CS (stereo not given)
inactive: NCI-H23 lung 109% | NCI-H226 lung 99.9% | NCI-H322M lung 97.6% | HOP-62 NSCLC 93.2% | NCI-H460 lung 103% | HOP-92 NSCLC 93.9% | NCI-H522 lung 111% | A549/ATCC NSCLC 118% | 786-0 renal 106% | COLO 205 colon 106% | DU-145 prostate 113% | K-562 leukemia 102% | MALME-3M melanoma 96.6% | MDA-MB-231 breast 84.2% | RXF 393 renal 106% | SF-268 CNS 96.4% | SF-295 CNS 96.5% | SF-539 CNS 86.6% | UACC-257 melanoma 107% | M14 melanoma 97.1%

O=[N+]([O-])c1ccc(NC2CCCCC2)nc1
inactive: NCI-H23 lung 93.2% and 96.9% | NCI-H226 lung 113% and 92.4% | NCI-H322M lung 117% and 105% | HOP-62 NSCLC 94.8% and 101% | NCI-H460 lung 108% and 105% | HOP-92 NSCLC 114% and 81.8% | NCI-H522 lung 95.1% and 92.1% | A549/ATCC NSCLC 101% and 98.5% | 786-0 renal 103% | COLO 205 colon 108% and 102% | DU-145 prostate 96.7% and 119% | K-562 leukemia 108% and 104% | MALME-3M melanoma 118% | MDA-MB-231 breast 95.4% and 114% | RXF 393 renal 126% and 103% | SF-268 CNS 110% and 112% | SF-295 CNS 103% and 102% | SF-539 CNS 99.6% and 110% | UACC-257 melanoma 107% and 106% | M14 melanoma 105% and 109%

COc1ccc(COC=O)cc1
inactive: NCI-H23 lung 97.3% | NCI-H226 lung 100% | NCI-H322M lung 99.1% | HOP-62 NSCLC 98.4% | NCI-H460 lung 104% | HOP-92 NSCLC 109% | NCI-H522 lung 95.5% | A549/ATCC NSCLC 106% | 786-0 renal 103% | COLO 205 colon 108% | DU-145 prostate 98.7% | K-562 leukemia 96.5% | MALME-3M melanoma 102% | MDA-MB-231 breast 112% | RXF 393 renal 110% | SF-268 CNS 95.9% | SF-295 CNS 101% | SF-539 CNS 105% | UACC-257 melanoma 98.5% | M14 melanoma 104%

Nc1nc(=S)c2[nH]cnc2[nH]1
31.7% (inactive) and 2.46% (active): A549/ATCC NSCLC
inactive: NCI-H23 lung 17.6% and 161% | NCI-H226 lung 39% and 37.4% | NCI-H322M lung 39.2% and 85.7% | HOP-62 NSCLC 16.5% and 18% | DU-145 prostate 21.3% and 21% | MALME-3M melanoma 21.6% and 35.7% | MDA-MB-231 breast 32.9% and 29.4% | SF-268 CNS 17.8% and 26.3% | SF-295 CNS 25.6% and 19% | UACC-257 melanoma 41.4% and 24.2%
active: NCI-H460 lung 3.77% and 6.79% | HOP-92 NSCLC -2.57% | NCI-H522 lung -4.74% and 7.57% | COLO 205 colon -27.5% and 7.45% | K-562 leukemia 9.77% and -2.79% | RXF 393 renal 5.3% and -2.73% | SF-539 CNS 7.88%
17.2% (inactive) and 9.97% (active): 786-0 renal
